Results from PubChem BioAssay (Tox21).
Values without a mark were called inactive. Results filed as inconclusive are left out. A call without a number means that no potency is given here. The source made the active and inactive calls. Unless noted, calls come from the whole dose curve; as a rule, active = well fitted curve in the direction sought with a large enough effect in the repeat runs; inconclusive = weak or mixed curves; inactive = no such curve, though single readings can be large; an effect the other way counts as inactive or inconclusive.

Legend:
[1] = qHTS assay for small molecule agonists of the p53 signaling pathway (AID 651631; calls by dose curve; note: nearly all actives have a fitted effect of over 15% in size)
Summary of the method: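 HCT-116 p53RE-bla reporter line, 16 h compound treatment at 37 °C, then fluorescence after 2 h with B/G FRET substrate.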

[2] = qHTS assay for small molecules that induce genotoxicity in human embryonic kidney cells expressing luciferase-tagged ATAD5 (AID 651632); note: nearly all actives have a fitted effect of over 15% in size
Summary of the method: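 Genotoxicity read-out via ATAD5-luciferase: HEK293T cells, 16 hr compound incubation at 37C, Amplite detection.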

[3] = qHTS assay for small molecule agonists of the p53 signaling pathway - cell viability (AID 651633; calls by dose curve;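 note: p53RE-bla HCT reporter cells with a stable beta-lactamase p53 reporter; series mostly up to about 83 µM; nearly all actives have a fitted effect of over 30% in size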)
Summary of the method: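 p53RE-bla cells, seeded at 4,000 per well and rested 5 h at 37 C/5% CO2, received compounds in DMSO for 16 h at 37 C. CellTiter-Glo was then added, and luminescence was read after 30 min at room temperature to gauge cytotoxicity.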

[4] = qHTS assay for small molecules that induce genotoxicity in human embryonic kidney cells expressing luciferase-tagged ATAD5 - cell viability (AID 651634; calls by dose curve; note: nearly all actives have a fitted effect of over 25% in size)
Summary of the method: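 Live-cell protease activity (CellTiter-Fluor, fluorescence) indicates viability. HEK293T cells with luciferase-tagged ATAD5; 15.5 hr compound treatment at 37C.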

[5] = qHTS assay for small molecule disruptors of the mitochondrial membrane potential - cell viability (AID 720634; calls by dose curve;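 note: human HepG2 liver cancer cells; series mostly up to about 83 µM; nearly all actives have a fitted effect of over 20% in size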)
Summary of the method: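 Human hepatoma HepG2 cells were treated for 1 hr with test chemicals, then given m-MPI dye and CellTiter-Glo. Cell viability reflects luminescence proportional to cellular ATP.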

[6] = qHTS assay for small molecule disruptors of the mitochondrial membrane potential (AID 720635); note: potency is the fitted concentration of half-maximal effect
Summary of the method: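 HepG2 cells (2,000/well) attached overnight at 37C, then took compound for 1 hr at 37C, 5% CO2. Mito-MPS dye was added for 30 min; fluorescence was read at 490/535 nm (monomers) and 540/590 nm (aggregates).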

[7] = qHTS assay to test for compound auto fluorescence at 590 nm (red) in HepG2 cells (AID 720674)
Summary of the method: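 Rose Bengal sodium served as the red fluorophore standard. HepG2 monolayers (overnight attachment, MEM with 10% FBS) were exposed to test compounds for 1 hr at 37 C and read at Ex 540/Em 590 nm.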

[8] = qHTS assay to test for compound auto fluorescence at 535 nm (green) in HepG2 cells (AID 720675)
[9] = qHTS assay to test for compound auto fluorescence at 460 nm (blue) in HEK293 cells (AID 720678)
Summary of the method: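 HEK293, 2,000 cells/well, 10% dialyzed FBS; attach 4-5 hr 37C; pin compound or DMSO; o/n 37C/5% CO2; fluorescence 405/460 nm; triamterene-equivalent units.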

[10] = qHTS assay to test for compound auto fluorescence at 590 nm (red) in HEK293 cells (AID 720679)
Summary of the method: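 Intensity at 540nm excitation and 590nm emission is reported as Rose Bengal sodium-equivalent autofluorescence. Measurements followed overnight exposure (37C, 5% CO2) of HEK293 cells, 2,000 per well, to 23 nL compound.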

Compound | Potency [1] | Potency [2] | Potency [3] | Potency [4] | Potency [5] | Potency [6] | outcome [7] | outcome [8] | Potency [9] | outcome [10] | fluorescence, relative to Rose Bengal [7] | fluorescence, % of fluorescein control [8] | fluorescence, % of triamterene [9] | fluorescence, % of fluorescent control [10]
CC(C)(O)C(=O)c1ccc(OCCO)cc1 | inactive | inactive | inactive | inactive | inactive | inactive | inactive | inactive | inactive | inactive |  |  |  | 
Cc1nccn1CC1CCc2c(c3ccccc3n2C)C1=O (centres undefined) | inactive | inactive | inactive | inactive | inactive | inactive | inactive | inactive | inactive | inactive |  |  |  | 
O=C(O)c1ccccc1S | inactive | inactive | inactive | inactive | inactive | inactive | inactive | inactive |  |  |  |  |  | 
CSc1nc(NC2CC2)nc(NC(C)(C)C)n1 | inactive | inactive | inactive | inactive | inactive | 8.63 µM (active) | inactive | inactive | inactive | inactive |  |  |  | 
CCCCCCCCCCCCI | inactive | inactive | inactive | inactive | inactive | inactive | inactive | inactive | inactive |  |  |  |  | 
CC(=O)N[C@@H](CCC(N)=O)C(=O)O | inactive | inactive | inactive | inactive | inactive | inactive | inactive | inactive | inactive | inactive |  |  |  | 
CC(=O)NC(Cc1ccccc1)C(=O)O (centres undefined) | inactive | inactive | inactive | inactive | inactive | inactive | inactive | inactive | inactive | inactive |  |  |  | 
CC1=CC(C)C(C=O)C(C)C1 (centres undefined) | inactive | inactive | inactive | inactive | inactive | inactive | inactive | inactive | inactive | inactive |  |  |  | 
CCC(C(=O)NC(N)=O)c1ccccc1 (centres undefined) | inactive | inactive | inactive | inactive | inactive | inactive | inactive | inactive | inactive | inactive |  |  |  | 
C=C(C)C1CC=C(C)C(O)C1 (centres undefined) | inactive | inactive | inactive | inactive | inactive | inactive | inactive | inactive | inactive | inactive |  |  |  | 
CCCCCN(CCCCC)C(=O)C(CCC(=O)O)NC(=O)c1ccc(Cl)c(Cl)c1 (centres undefined) | inactive | inactive | inactive | inactive | inactive | inactive | inactive | inactive | inactive |  |  |  |  | 
CCCCC1CCCCC(=O)O1 (centres undefined) | inactive | inactive | inactive | inactive | inactive | inactive | inactive | inactive | inactive | inactive |  |  |  | 
CCCCCCCCCCCCCCCCCCOCC(O)CO (centres undefined) | inactive | inactive | inactive | inactive | inactive | inactive | inactive | inactive | inactive | inactive |  |  |  | 
CN(C)CCn1nnnc1SCC1=C(C(=O)O)N2C(=O)[C@@H](NC(=O)Cc3csc(N)n3)[C@H]2SC1 | inactive | inactive | inactive | inactive | inactive | inactive |  |  |  |  | -0.434% [at 18.6 µM] | -0.0016% [at 18.6 µM] | 0.477% [at 18.6 µM] | -0.137% [at 18.6 µM]
CCC(=O)/C=C/c1ccc(OC)cc1 | inactive | inactive | inactive | inactive | inactive | inactive | inactive | inactive | inactive |  |  |  |  | 
c1ccc2cnncc2c1 | inactive | inactive | inactive | inactive | inactive | inactive | inactive | inactive | inactive |  |  |  |  | 
NC(CS)C(=O)O (centres undefined) | inactive | inactive | inactive | inactive | inactive | inactive | inactive | inactive | inactive | inactive |  |  |  | 
N[C@@H](CS)C(=O)O | inactive | inactive | inactive | inactive | inactive | 27.7 µM (active) | inactive | inactive | inactive | inactive |  |  |  | 
COCc1ccc(COC)cc1 | inactive | inactive | inactive | inactive | inactive | inactive | inactive | inactive | inactive | inactive |  |  |  | 
COc1ccc(NC(C)=O)cc1 | inactive | inactive | inactive | inactive | inactive | inactive | inactive | inactive | inactive | inactive |  |  |  | 
CC(C)c1cccc(O)c1 | inactive | inactive | inactive | inactive | inactive | 64.4 µM (active) | inactive | inactive | inactive | inactive |  |  |  | 
Nc1cc(C(Cl)=C(Cl)Cl)c(S(N)(=O)=O)cc1S(N)(=O)=O | inactive | inactive | inactive | inactive | inactive | inactive | inactive | inactive | inactive | inactive |  |  |  | 
CO[Si](CCCNCCC[Si](OC)(OC)OC)(OC)OC | inactive | inactive | inactive | inactive | inactive | inactive | inactive | inactive | inactive | inactive |  |  |  | 
